Results reported in PubChem BioAssay (NCATS).
Results filed as inconclusive are left out. Calls of active or inactive are those of the source. Calls come from the whole dose curve; as a rule, active = well fitted curve in the direction sought with a large enough effect; inconclusive = small, poorly fitted or top-dose-only effect, or another doubt; inactive = no such curve, though single readings can be large; an effect the other way counts as inactive or inconclusive.

biological target: Cytochrome P450 3A4 (Homo sapiens) (UniProt P08684); experiment: qHTS Assay for Activators of Cytochrome P450 3A4 (AID 885); settings: recombinant CYP3A4, Luciferin-PPXE luminescence, 60 min; series mostly up to 57.1 µM; note: nearly all actives have a fitted effect of over 65% in size
Sequence (P08684 whole entry, looked up): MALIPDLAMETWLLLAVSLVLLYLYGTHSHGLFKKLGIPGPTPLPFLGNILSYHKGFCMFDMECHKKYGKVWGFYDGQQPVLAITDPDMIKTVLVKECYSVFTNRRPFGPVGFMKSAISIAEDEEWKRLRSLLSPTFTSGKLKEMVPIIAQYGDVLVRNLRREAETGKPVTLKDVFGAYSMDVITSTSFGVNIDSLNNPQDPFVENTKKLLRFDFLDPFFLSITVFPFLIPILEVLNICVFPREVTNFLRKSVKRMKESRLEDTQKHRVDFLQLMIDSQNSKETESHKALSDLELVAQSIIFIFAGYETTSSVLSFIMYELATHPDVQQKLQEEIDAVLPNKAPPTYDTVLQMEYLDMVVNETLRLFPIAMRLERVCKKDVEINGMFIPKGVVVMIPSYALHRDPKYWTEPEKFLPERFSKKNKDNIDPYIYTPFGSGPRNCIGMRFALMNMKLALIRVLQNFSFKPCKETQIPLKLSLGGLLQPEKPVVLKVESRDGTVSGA
Method in brief: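 Steps: enzyme/substrate mix dispensed; compound added, 10 min RT; NADPH regeneration solution added, 60 min RT; luciferin detection buffer stops reaction; 20 min later luminescence measured.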

Potency, inactive:
COc1ccc2nc3c(c([Si](C)(C)C(C)(C)C)c2c1)Cn1c-3cccc1=O
CC(C)(C)C(=O)NC(c1ccc(Cl)cc1)[C@]1(C)C[C@H]1C1CCCCC1 (some centres undefined)
S=C(Nc1ccccc1)Nc1ccccc1C#Cc1ccccc1
CCCC[C@@H]1C[C@H]1C(NC(=O)c1ccccc1)c1ccc(Cl)cc1 (some centres undefined)
CCCC[C@@H]1C[C@H]1C(NC(=O)c1cccs1)c1ccccc1C(F)(F)F (some centres undefined)
CCCC[C@@H]1C[C@H]1C(NC(=O)c1ccco1)c1ccc(-c2ccccc2)cc1 (some centres undefined)
COC(=O)[C@@]1(Cc2ccc(OC)cc2)[C@@H]2C(=CC(=O)[C@H]2CC(=O)C(=O)N2CCCC2)CN1C(=O)c1ccccc1
CCCC[C@H]1C[C@@H]1[C@@H]1N(P(=O)(c2ccccc2)c2ccccc2)[C@](CO)(c2ccccc2)CC12CC2
C[C@@]1(C(NC(=O)c2cccs2)c2ccc(-c3ccccc3)cc2)C[C@H]1C1CCCCC1 (some centres undefined)
CCCCc1c2ccccc2nc2[nH]c3ccccc3c12
CC(C)c1cccc2nc3c(c(C(C)(C)C)c12)Cn1c-3cccc1=O
CC(C)c1cccc2cc3c(nc12)-c1cccc(=O)n1C3
c1ccc(-c2c3ccccc3nc3[nH]c4ccccc4c23)cc1
CNC(=O)[C@H](C)[C@@H]1C[C@@]1(C)[C@@H](NC(=O)OCc1ccccc1)c1ccccc1
CCC/C=C(\CCC)C(NC(=O)c1ccccc1)c1ccccc1 (centres undefined)
COc1cc2nc3c(c([Si](C)(C)C(C)(C)C)c2cc1OC)Cn1c-3cccc1=O
CCCC[C@@H]1C[C@H]1C(NC(=O)c1ccc(C(F)(F)F)cc1)c1ccc(C(=O)OC)cc1 (some centres undefined)
O=C(NCc1cc(F)cc2c1OCCO2)[C@H]1C[C@@H]1[C@H](NP(=O)(c1ccccc1)c1ccccc1)c1ccccc1
CCC/C=C(\CCC)C(NS(=O)(=O)CC12CCC(CC1=O)C2(C)C)c1ccc(C(=O)OC)cc1 (centres undefined)
COC(=O)c1ccc(C23CC2(C(NP(=O)(c2ccccc2)c2ccccc2)c2ccccc2)C3)cc1 (centres undefined)
COC(=O)[C@@]1(Cc2ccc(F)cc2)[C@H]2c3cc(C(=O)N(C)C)n(Cc4ccc(C)c(F)c4F)c3C[C@H]2CN1C(=O)c1ccccc1
COC(=O)[C@@]1(Cc2ccccc2)[C@H]2c3cc(C(=O)N4CCCC4)n(Cc4nc5ccccc5[nH]4)c3C[C@H]2CN1C(=O)c1ccccc1
CCCC[C@@H]1C[C@H]1C(NC(=O)Cc1ccccc1)c1ccc(-c2ccccc2)cc1 (some centres undefined)
CCCC[C@@H]1C[C@H]1C(NC(=O)c1ccccc1)c1ccccc1C(F)(F)F (some centres undefined)
C#CCCCC(=O)Nc1ccccc1
CCCC[C@@H]1C[C@H]1C(NC(=O)Cc1ccccc1)c1ccc(Cl)cc1 (some centres undefined)
CCC/C=C(\CCC)C(NS(=O)(=O)c1cccc2cccnc12)c1ccc(C(=O)OC)cc1 (centres undefined)
COC(=O)[C@@]1(Cc2ccc(OC)cc2)[C@@H]2[C@@H](CC(=O)[C@H]2CC(=O)C(=O)N2CCCC2)CN1C(=O)c1ccccc1
CCC/C=C(\CCC)C(NP(=O)(c1ccccc1)c1ccccc1)c1ccc(-c2ccccc2)cc1 (centres undefined)
CC(C)(C)[Si](C)(C)c1c2c(nc3ccc(OCc4ccccc4)cc13)-c1cccc(=O)n1C2
COC(=O)[C@@]1(Cc2ccc(F)cc2)[C@H]2c3cc(C(=O)N(C)C)n(Cc4ccc(C)o4)c3C[C@H]2CN1C(=O)c1ccccc1
COC(=O)[C@@]1(Cc2ccc(OC)cc2)[C@@H]2C(=CC(=O)[C@H]2CC(=O)C(=O)N(C)C)CN1C(=O)c1ccccc1
CCCC[C@@H]1C[C@H]1C(NC(=O)c1ccccc1)c1ccc(-c2ccccc2)cc1 (some centres undefined)
COc1ccc(COC2OC[C@]3(C)[C@H]4C5=C(CN3C(=O)OC(C)(C)C)[C@H](C)C(CO)C(CO)C5CC[C@@H]24)cc1 (some centres undefined)
COC(=O)[C@@]1(Cc2ccccc2)[C@H]2c3cc(C(=O)N4CCCC4)n(C)c3C[C@H]2CN1C(=O)c1ccccc1
CC(C)c1cccc2nc3c(c([Si](C)(C)C(C)(C)C)c12)Cn1c-3cccc1=O
C#CCOC(=O)NC(/C=C/CCCC)c1ccccc1 (centres undefined)
COC(=O)c1ccc(C(NC(=O)c2ccco2)[C@]2(C)C[C@H]2C2CCCCC2)cc1 (some centres undefined)
CCC/C=C(\CCC)C(NC(=O)c1cccs1)c1ccc(C(F)(F)F)cc1 (centres undefined)

biological target: Cytochrome P450 2D6 (Homo sapiens) (UniProt P10635); experiment: qHTS Assay for Inhibitors and Substrates of Cytochrome P450 2D6 (AID 891); settings: recombinant CYP2D6, luciferin-ME EGE luminescence; series mostly up to 57.1 µM; note: potency is the fitted concentration of half-maximal effect; nearly all actives have a fitted effect of over 60% in size
Sequence (P10635 whole entry, looked up): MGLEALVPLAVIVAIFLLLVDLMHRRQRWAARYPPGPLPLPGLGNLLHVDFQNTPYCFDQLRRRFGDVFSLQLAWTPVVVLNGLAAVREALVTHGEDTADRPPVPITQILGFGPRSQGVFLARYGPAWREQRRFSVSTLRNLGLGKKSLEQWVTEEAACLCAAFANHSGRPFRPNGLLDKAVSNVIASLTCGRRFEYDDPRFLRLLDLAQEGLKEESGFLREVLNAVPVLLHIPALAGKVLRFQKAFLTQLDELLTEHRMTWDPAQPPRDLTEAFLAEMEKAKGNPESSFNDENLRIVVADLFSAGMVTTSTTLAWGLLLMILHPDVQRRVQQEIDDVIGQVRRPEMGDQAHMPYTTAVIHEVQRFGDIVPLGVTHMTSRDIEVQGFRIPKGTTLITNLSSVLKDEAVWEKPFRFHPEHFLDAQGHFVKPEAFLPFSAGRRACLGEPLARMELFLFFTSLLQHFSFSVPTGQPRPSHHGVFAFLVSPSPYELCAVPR
Method in brief: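 Human CYP2D6 (5 nM) with 30 uM Luciferin-ME EGE (at Km) in 100 mM KPO4, compound preincubated 10 min, then NADPH regeneration system for 60 min at room temperature. Luciferin read by luminescence; normalized to 1.43 uM quinidine.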

Potency, active:
COc1ccc2nc3c(c([Si](C)(C)C(C)(C)C)c2c1)Cn1c-3cccc1=O 2 µM
CCCC[C@H]1C[C@@H]1[C@@H]1N(P(=O)(c2ccccc2)c2ccccc2)[C@](CO)(c2ccccc2)CC12CC2 2.51 µM
CNC(=O)[C@H](C)[C@@H]1C[C@@]1(C)[C@@H](NC(=O)OCc1ccccc1)c1ccccc1 3.16 µM
CCC/C=C(\CCC)C(NS(=O)(=O)CC12CCC(CC1=O)C2(C)C)c1ccc(C(=O)OC)cc1 (centres undefined) 5.01 µM
COC(=O)[C@@]1(Cc2ccccc2)[C@H]2c3cc(C(=O)N4CCCC4)n(Cc4nc5ccccc5[nH]4)c3C[C@H]2CN1C(=O)c1ccccc1 7.94 µM
